Experimental data reported in PubChem BioAssay AID720551 (National Center for Advancing Translational Sciences (NCATS), 2013).
In all, about 340,000 compounds went through this assay and about 1,300 (0.38%) were called active.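 How the source made its calls: active means maximum activity change below -70%; inconclusive means maximum activity change between -70% and -50%; inactive means maximum activity change above -50%.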 The list comes from a sample in which actives are over-represented; it also holds similar structures and randomly drawn compounds.

Target: Voltage-gated inwardly rectifying potassium channel KCNH2 (Homo sapiens) (UniProt Q12809)
Sequence (Q12809 whole entry, looked up): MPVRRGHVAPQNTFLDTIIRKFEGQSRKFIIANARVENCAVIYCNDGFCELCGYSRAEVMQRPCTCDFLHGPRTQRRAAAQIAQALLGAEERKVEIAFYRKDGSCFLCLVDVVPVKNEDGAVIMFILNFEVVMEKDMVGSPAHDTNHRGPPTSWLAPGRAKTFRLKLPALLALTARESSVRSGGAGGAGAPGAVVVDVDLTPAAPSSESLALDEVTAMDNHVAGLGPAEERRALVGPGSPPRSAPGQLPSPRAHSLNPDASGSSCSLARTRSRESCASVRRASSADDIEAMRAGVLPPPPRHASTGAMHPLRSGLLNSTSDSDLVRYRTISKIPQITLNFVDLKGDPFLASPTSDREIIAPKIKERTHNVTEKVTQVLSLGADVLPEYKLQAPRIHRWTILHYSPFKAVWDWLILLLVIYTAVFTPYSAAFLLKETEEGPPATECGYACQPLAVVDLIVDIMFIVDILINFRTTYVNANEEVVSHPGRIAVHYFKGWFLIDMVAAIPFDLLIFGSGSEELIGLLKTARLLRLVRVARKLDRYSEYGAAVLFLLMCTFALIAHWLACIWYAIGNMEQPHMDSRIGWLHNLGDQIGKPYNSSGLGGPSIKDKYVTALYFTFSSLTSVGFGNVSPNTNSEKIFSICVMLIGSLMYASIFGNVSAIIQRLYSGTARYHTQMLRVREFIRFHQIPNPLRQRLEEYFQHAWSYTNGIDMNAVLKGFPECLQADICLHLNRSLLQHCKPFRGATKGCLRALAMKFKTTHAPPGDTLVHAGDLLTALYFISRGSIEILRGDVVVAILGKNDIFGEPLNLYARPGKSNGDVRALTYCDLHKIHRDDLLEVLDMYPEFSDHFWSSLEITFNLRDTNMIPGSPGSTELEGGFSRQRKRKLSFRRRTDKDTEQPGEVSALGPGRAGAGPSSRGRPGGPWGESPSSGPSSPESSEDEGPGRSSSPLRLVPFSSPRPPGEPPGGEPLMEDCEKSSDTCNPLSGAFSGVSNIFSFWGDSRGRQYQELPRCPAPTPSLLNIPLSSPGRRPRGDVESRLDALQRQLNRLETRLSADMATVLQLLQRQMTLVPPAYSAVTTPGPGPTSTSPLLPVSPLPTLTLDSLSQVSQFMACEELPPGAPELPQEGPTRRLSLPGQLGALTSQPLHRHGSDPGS
Assay: qHTS for Inhibitors of KCHN2 3.1: Wildtype qHTS
Details: U2OS, BacMam KCNH2, thallium flux FluxOr; at 1.84 µM; stronger effect = lower value
From the text: Many antipsychotic drugs that inhibit the neurotransmitter dopamine also bind to hERG1 channel which might help explain their antipsychotic activity but also produces cardiac side effects. The discovery of the novel KCNH2 3.1 isoform offers a potential new target for the development of antipsychotic drugs without cardiac side effects. This proposal will use a high throughput thallium flux assay developed for KCNH2 to screen compounds that modulate the activity of KCNH2 3.1. The wild type KCNH2 channel will also be screened in parallel to help define the selective modulators of this KCNH2 3.1 potassium channel. The resulting compounds will be validated in electrophysiology experiments. The availability of animal models will allow future testing in vivo for effects on memory and other aspects of animal physiology linked with psychosis. NIH Chemical Genomics Center [NCGC] NIH Molecular Libraries Probe Centers Network [MLPCN] MLPCN Grant: MH096539 Assay Submitter (PI): James Barrow, Johns Hopkins University, Lieber Institute for Brain Development
U2OS cells were resuspended in cell media containing 10% fetal calf serum (FCS) at a concentration of 2 million cells / mL. The solution was treated with the Wild-type virus at 2.03 x 10^8 / mL and allowed to incubate at room temperature in the dark. After 4 hours of incubation, DMEM + 10% fetal bovine serum (FBS) was added to the cell solution. Three microliter was then dispensed into a 1536 tissue culture treated black assay plates which were incubated overnight at 37 C. Two microliter of loading buffer (HBSS + HEPES + Red40 dye quencher + FluxOr dye) was added and the assay plates were incubated for 45 min at room temperature in the dark. […] A stimulation buffer was added to the plate and the second kinetic read (2 min) was obtained. The rate constant was calculated from the kinetic reads and normalized to the positive and negative DMSO controls.
On the % scale 0 is the no-effect control and ±100 the full control effect.

Q: For `CCOC(=O)C1(Cc2ccc(Cl)cc2)CCN(C(C)CCn2cccn2)CC1` (stereo not given), which activity change is on record?
A: -90.9% (active)

Q: With `NCCc1ccc(S(=O)(=O)F)cc1` as the compound, how does the activity change read?
A: -7.95% (inactive)

Q: How did the activity change turn out when `CC(=NCC1CCCO1)c1c(O)n(-c2ccccc2)c(=O)[nH]c1=O` (stereo not given) was run?
A: -12.8% (inactive)

Q: How did the activity change turn out when `NCC(O)c1ccc(O)cc1` (stereo not given) was run?
A: 2.77% (inactive)

Q: For `CC(Cc1ccccc1)NCCC(c1ccccc1)c1ccccc1` (stereo not given), which activity change is on record?
A: -106% (active)

Q: For `CNC(=O)O/N=C(\N)Cc1csc2ccc(Cl)cc12`, which activity change is on record?
A: -2.66% (inactive)

Q: Which activity change does the source give for `O=C1NC(=O)C(CCOc2ccccc2)(CCc2ccccc2)C(=O)N1` here?
A: -6.81% (inactive)

Q: `O=Cc1cn(Cc2ccc(F)cc2Cl)c2ccccc12` was tested. Which activity change did it give?
A: 0.945% (inactive)

Q: How did the activity change turn out when `CC1(C)Cc2c(C#N)c(N3CCNCC3)nc(-c3ccco3)c2CS1` was run?
A: -1.97% (inactive)

Q: `CCOC(=O)C1(CCc2ccccc2)CCN(Cc2ccco2)CC1` was tested. Which activity change did it give?
A: -42.5% (inactive)
